From PubChem
Shown is part of a subset that was picked to be rich in hits.
Tgondii IFNg = T. gondii growth inhibition with IFN-gamma, primary screen, cell-based | Toxoplasma gondii growth in IFN-gamma-treated host cells; hits give low values | AID 1259416, 2018 | activity change, negative = inhibition, % (test concentration not listed) | hit rate 3.8% among 69,000; in the data active means activity change below about -70%, passing the limit was not always enough;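 further: host cells are HeLa cells infected with Toxoplasma gondii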
Numbers stand for hits; – = inactive; ! = not active in a repeat.

SMILES	Tgondii IFNg
Cc1nc2ccccc2nc1SCC(=O)Nc1ccccc1OC(C)C	-87.7
CCOC(=O)CCc1nc2ccccc2[nH]1	–
CN(Cc1ccccn1)C(=O)C1=NOC2(CCN(S(=O)(=O)c3cccc(F)c3)C2)C1 (centres undefined)	-81
Cn1nc(-c2ccc(-c3ccnc(SCc4ccccc4)n3)s2)cc1C(F)(F)F	-97
Cc1ncc2c(c1CNC(=O)CSc1ccccc1)CCN(C(=O)/C=C/C(C)C)C2	–
Cc1oc(C2CCN(S(=O)(=O)CCc3ccccc3)CC2)nc1C(=O)N(C)C	–
CC(=O)N1CCC2(CC1)CCn1c(-c3ccc(C(N)=O)cc3)cnc12	–
CN1C[C@@H](NC(=O)C2CCCC2)C[C@H]1C(=O)NCc1cn2c(n1)SCC2	–
O=c1sc2ccccc2n1CCCOc1ccccc1	–
CCOC(=O)c1ccc(OC(=O)c2ccc(Cl)cc2Cl)cc1	–
O=C(NCC1(Cn2cccn2)CC1)c1ccc(CC2CCCNC2)cc1 (centres undefined)	–
c1ccc2[nH]c(CCNc3nc(-c4ccncc4)nc4c3CCNC4)nc2c1	–
CCOc1ccc2[nH]c(=O)c(CN3CCCN(C(=O)C4CC4)CC3)cc2c1	-82.7
O=C(c1cc(COc2ccc(F)cc2Cl)on1)N1CCCCC1CCc1ccccn1 (centres undefined)	–
CC1CN(c2ncc(C(=O)OCc3ccccc3)c(C(F)(F)F)n2)CC(C)O1 (centres undefined)	-116.0
Cc1cccc(-c2nnc(-c3nc(NCc4ccc(F)cc4)c4ccccc4n3)o2)c1	–
COc1ccc(-c2nc(NCCC3=CCCCC3)c3ccccc3n2)cc1	–
Cc1ccc(C(=O)N2CC[C@@H]3[C@@H](CO[C@@H]3CNc3ncccn3)C2)o1	–
CSc1ccc(C2c3[nH]c4ccccc4c3CCN2C(=O)c2ccccc2)cc1 (centres undefined)	-87.8
COc1nccc(-c2c(-c3ccc(F)cc3)ncn2C2CCC(O)CC2)n1 (centres undefined)	-79.2
O=C(c1cnc[nH]1)N1CCC2(CC(Oc3cccnc3)CO2)C1 (centres undefined)	–
O=C(NCc1cccs1)C1CCCN(C2CCN(Cc3ccncc3)CC2)C1 (centres undefined)	–
COc1ccc(Nc2nc(-c3nnc(-c4ccc(Cl)cc4)o3)nc3ccccc23)cc1	–
COC(=O)c1c(NCc2ccccc2)c2cccc(Cl)c2[nH]c1=O	–
COCC(=O)N1CCc2c([nH]c3ccccc23)C1c1ccc(Cl)cc1 (centres undefined)	–
SMILES	Tgondii IFNg
CCCN1CN=c2s/c(=C\C(=O)OC)c(=O)n2C1	–
Cc1ncc(-c2ccc3c(c2)OCO3)c(-c2cccnc2)n1	–
COc1ccc(C)cc1NC(=O)c1c(O)c2ccccc2[nH]c1=O	–
CNC(=O)c1cc2c(nc1NCC(C)C)CCN(S(=O)(=O)C1CC1)CC2	–
Cc1ccc(NCN2C(=O)CSC2=O)c(C)c1	-87.7
Cc1nc2cc(-c3ccccc3)sc2c(=O)n1N	-107
Cc1noc(C)c1CN(C)C(=O)c1cccc(NCc2cccnc2)c1C	–
O=C(Cc1ccc(OC(F)(F)F)cc1)N1CCc2[nH]cnc2C12CCCC2	-80
COc1ccc(OC)c(S(=O)(=O)NCCc2sc(-c3cccc(F)c3)nc2C)c1	–
CCC/C=C/c1cccc(-n2cnnc2)c1	–
Cn1c(=O)c2c(nc(N3CCN=C3SCC(N)=O)n2Cc2ccccc2)n(C)c1=O	–
c1ccc2c(c1)nc1c2ccc2[nH]onc21	–
c1ccc2c(CC3=NCCN3)cccc2c1	–
O=C1CCC2(CCCO2)CCN1Cc1noc(-c2ccccc2)n1 (centres undefined)	–
O=C(Nc1cccc(Cl)c1)N[C@H]1CC[C@@H](CCn2cc(Cc3ccccc3)nn2)O[C@@H]1CO	–
NC(=O)c1cc(-c2ccnc3[nH]ccc23)ccc1Cl	-88.7
COc1ccc(-c2nc3c(s2)CN(S(=O)(=O)c2ccc(C)c(C)c2)CC3)cc1OC	-98
O=C(Nc1ccccc1)N1CC2CN(Cc3ccc(C(F)(F)F)cc3)C2C1 (centres undefined)	–
Cc1cc(Nc2ccc(C(=O)O)cc2)nc(N)n1	–
COc1ccc(-c2nc(Nc3ccc(Cl)cc3)c3ccccc3n2)cc1	–
COc1cc2c(Oc3ccc4[nH]c(C)cc4c3F)ncnc2cc1OCCCN1CCCC1	–
Cc1ccc2c(c1)C(=O)CC1(CCN(CC(=O)Nc3nc4c(s3)CCCC4)CC1)O2	–
COc1ccc(Cl)cc1C(=O)NCCc1sc(-c2ccc(F)cc2)nc1C	-102.3
CCCCCCCc1ccc(C(=O)NC(=S)Nc2cc(C)on2)cc1	-92
Cc1ccc(Nc2nc(C(=O)NC(C)Cc3ccco3)nc3ccccc23)cc1 (centres undefined)	–
SMILES	Tgondii IFNg
CC[C@H]1CN2CCc3cc(OC)c(OC)cc3C2C[C@@H]1CC1NCCc2cc(OC)c(OC)cc21 (some centres undefined)	-79.1
CC(C)CN(Cc1cccs1)C(=O)c1cc2n(n1)CCCN(C)C2	–
O=C(Cn1ncc2c(N3CCCCC3)ncnc21)NCc1ccco1	–
CN1CCC2(CCOCC2NC(=O)c2ccccc2)CC1 (centres undefined)	–
COc1cccc2c1OCC(C(=O)N1CCc3nc(C4CCCN4)ncc3C1)C2 (centres undefined)	–
Cc1ccc(C2(O)CCN(C(=O)c3n[nH]c4c3CCC4)CC2)nc1	–
CCCOc1ccc2nc(NC(=O)OC)[nH]c2c1	-73!
COc1cc2c(cc1OC)C(c1c(-c3ccccc3)noc1C)=NCC2	–
CCc1nc(C)c(C(=O)N2CCC(O)(CN(C)C)C2)o1 (centres undefined)	–
CC(C)CN1CC2(CCN(C(=O)NCc3cccc(F)c3)CC2)C2(CCN(C)C2=O)C1 (centres undefined)	–
Cc1cccc(Nc2nc(C(=O)Nc3cccc(C)c3C)nc3ccccc23)c1	–
Cn1c(C(=O)N(C2CCCCC2)C2CCCCC2)cc2sccc21	–
CCN1c2cc(C)ccc2-n2cccc2C12CCN(S(=O)(=O)c1ccc(Cl)s1)CC2	–
CC(C)c1nccn1C(C)c1ccccc1-n1cccn1 (centres undefined)	–
Cc1onc(-c2ccccc2)c1C(=O)Nc1cccnc1	–
Cn1c(-c2ccccc2)cnc1NC(=O)c1cccn(CC(=O)N2CCCC2)c1=O	–
COc1ccc(S(=O)(=O)N(C)C[C@@H]2OCCCC[C@H](C)Oc3ccc(NC(=O)Cc4ccccc4)cc3C(=O)N([C@H](C)CO)C[C@H]2C)cc1	–
Cc1cc(=O)n2[nH]c(C(=O)N3CCN(c4ccccc4)CC3)nc2n1	–
O=C(Cc1nc(-c2ccncc2)n[nH]1)N1CCCC1c1ccccn1 (centres undefined)	–
c1ccc(C2C3=C(CCCC3)Oc3ccccc32)cc1 (centres undefined)	–
CC1=N[C@]2(CC[C@H]3CN(Cc4c(C)noc4C)C[C@H]32)C(=O)N1CC(C)C	–
CC(C)(C(=O)N1CCC(CC(=O)O)CC1)n1cncn1	–
OCCC#Cc1ccc(C2NCCc3[nH]cnc32)cc1 (centres undefined)	–
CCn1ccnc1CNC(=O)CCSc1ccc2c(c1)OCCO2	–
O=C(c1ccccc1-c1ncc[nH]1)N1CC(=O)N(C2CCCCC2)CC(OCc2ccccn2)C1 (centres undefined)	–
Cc1c(Cl)cccc1NC(=O)c1c(O)c2ccccc2[nH]c1=O	–
Cc1cccc(-c2nc(Cn3nnc(-c4nc(-c5cccs5)no4)c3C)c(C)o2)c1	–
Cc1cccc(CCNc2cc(C)nc3ncnn23)c1	–
Cc1ccc(C2(O)CCN(C(=O)CCC(=O)N3CCCCCC3)CC2)nc1	–
